HT1080-NT tox: qHTS for induction of synthetic lethality in tumor cells producing 2HG: qHTS for the HT-1080-NT fibrosarcoma cell line; HT-1080-NT fibrosarcoma viability, CellTiter-Glo ATP luminescence, 48 h; Potency, µM (doses to about 46.1 µM), inactives show at the highest dose activity, negative = less viability, usual class: cytotoxic; actives 1.6% (n = 360,000);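 further: NT is the 2HG producing partner of a matched IDH1 knockdown line; potency means the concentration at half of the fitted maximal effect; 0% = DMSO-treated cells and -100% = media-only wells without cells; nearly all actives have a fitted effect of over 55% in size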
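Fibrosarcoma NT cells, 750 per well in 5% FBS RPMI, were exposed to compound for 48 hours. Viability: CellTiter-Glo luminescence.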
DT40 TDP1 no CPT: qHTS for Inhibitors of human tyrosyl-DNA phosphodiesterase 1 (TDP1): qHTS in cells in absence of CPT. actives 15% (n = 420,000). Potency, µM (doses to about 46.2 µM), without a hit: at the top dose activity change, negative = growth inhibition, usual class: inhibitors. DT40 Tdp1-/- hTDP1 cells, no CPT, ATP luminescence, 48 h; further: potency means the concentration at half of the fitted maximal effect; nearly all actives have a fitted effect of over 55% in size
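DT40 Tdp1-/-;hTDP1 cells, no CPT (DMSO vehicle only), 400 cells/well; compounds pin-transferred; ≥48 hr, 37 °C; CellTiter-Glo 30 min RT dark, luminescence read.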
IL1B secr inh: qHTS for Inhibitors of Inflammasome Signaling: IL-1-beta AlphaLISA Primary Screen; THP-1 LPS/ATP IL-1B secretion, AlphaLISA, 16 h; active compounds read low; activity change, % at 57.5 µM; actives 4.7% (n = 360,000); in the data active means activity change below about -50%; inconclusive means mostly about -30% to -49%
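Secreted IL-1B measured by AlphaLISA bead assay after 16 h compound exposure of THP-1 cells; compounds (final up to 57.5 uM) added 1 h before LPS (250 ng/mL) and ATP (1.25 mM) stimulation; lower signal means less secretion.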
TDP1 cell CPT: qHTS for Inhibitors of human tyrosyl-DNA phosphodiesterase 1 (TDP1): qHTS in cells in presence of CPT; Potency, µM (titrated, usually from 46.2 µM), for inactives: at the top dose activity change, negative = growth inhibition, usual class: inhibitors; actives 12% (n = 420,000); chicken DT40 Tdp1-/-;hTDP1 cells + 20 nM CPT, ATP luminescence, 48 h; AID 686979, 2013; further: potency means the concentration at half of the fitted maximal effect; nearly all actives have a fitted effect of over 55% in size
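Cell growth measured by CellTiter-Glo luminescence after a minimum 48 h, 37 C compound exposure with 20 nM CPT in Tdp1-knockout DT40 cells stably expressing hTDP1, seeded 400/well; qHTS titration format.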
HT1080 IDH1KD tx: qHTS for induction of synthetic lethality in tumor cells producing 2HG: qHTS for the HT-1080-IDH1KD cell line; HT-1080 IDH1 knockdown viability, ATP luminescence, 48 h; Potency, µM (titrated, usually from 46.1 µM), for inactives: at the highest dose activity, negative = toxicity, actives largely listed as cytotoxic; actives 2% (n = 360,000); AID 686971, 2013;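 further: potency means the concentration at half of the fitted maximal effect; 0% = DMSO wells and -100% = cell-free medium wells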
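Luminescent ATP read-out (CellTiter-Glo, 10 min at room temperature) after 48 h compound exposure at 37 °C gave viability of IDH1-knockdown HT-1080 cells. Activity was normalised to DMSO and cell-free wells, then fitted as concentration-response curves.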
Numbers without * were called inactive; ? = inconclusive; / = not tested or not shown; [ ] = another dose, or the depositor's remark. The list is not random: actives were taken first. Their share in the collection is about 19%. Unless noted, the call rests on the fitted dose curve; in most records, active means well fitted curve in the direction sought with a large enough effect; inconclusive means small, poorly fitted or top-dose-only effect, or another doubt; inactive means no such curve, though single readings can be large; an effect the other way counts as inactive or inconclusive. Unless noted, on the % scale 0 is the no-effect control and ±100 the full control effect.

SMILES	HT1080-NT tox	DT40 TDP1 no CPT	IL1B secr inh	TDP1 cell CPT	HT1080 IDH1KD tx
Cc1nnc(SCC(=O)N2N=C(c3ccc(Cl)cc3)CC2c2ccco2)[nH]c1=O (configuration not stated)	-6.0%	?	?	14.6µM*	-19.6%
S=c1[nH]nc(COc2ccccc2)n1/N=C/C=C/c1ccccc1	11.8%	-2.2%	12.1	-11.1%	0.8%
O=C(NCCc1ccc(Cl)cc1)c1ccc(Cn2c(=O)[nH]c3ccccc3c2=O)cc1	/	3.66µM*	/	6.51µM*	/
O=C1OCCN1C(=O)[C@H]1[C@H](c2ccccc2)C(c2cccc(Cl)c2)=NN1c1ccc(Br)cc1	-2.8%	-10.8%	0.0	-12.5%	-17.4%
CN(Cc1ccccc1)Cc1nc2c(c(=O)n(C)c(=O)n2C)n1CCc1ccccc1	12.5%	18.4µM*	-10.1	13µM*	0.0%
COc1ccc(-n2nc(C(=O)NCC(=O)NCCCN3CC(C)CC(C)C3)c3ccccc3c2=O)cc1OC (configuration not stated)	7.7%	1.0%	-28.0	1.3%	6.4%
CCN(Cc1ccccc1)C(=O)Cn1c(=O)oc2cc(S(=O)(=O)N3CCCCCC3)ccc21	/	14.6µM*	/	16.4µM*	/
CCCNC(=O)c1ccc2c(c1)ncn2-c1ccccc1OC	26.5%	?	19.7	3.3%	22.2%
CCOc1ccc2nc(SCC(=O)N(C)C)[nH]c2c1	27.8%	-10.1%	-14.4	-19.6%	10.7%
Cc1cc(C)n(-c2cc(C(C)(C)C)nc3c(-c4ccc(Cl)cc4)cnn23)n1	?	?	-2.3	11.2µM*	?
Cc1nn(-c2ccc(F)cc2)c(Cl)c1/C=C1\C(=O)Nc2ccccc21	?	8.2µM*	0.0	6.51µM*	5.17µM*
COc1ccccc1C1C2C(=O)N(c3ccccc3)C(=O)C2ON1c1ccccc1 (configuration not stated)	-1.9%	-3.6%	-6.4	-5.5%	-6.6%
CCN(CC)c1ncn(Cc2c(Cl)cccc2Cl)c2ncnc1-2	-28.5%	14.6µM*	-7.4	?	?
CC(C)Sc1nnc(-c2ccc(S(=O)(=O)N3CCOCC3)cc2)n1C	15.2%	-1.5%	-18.3	-0.1%	11.0%
CCc1ccc(-n2c(SCc3ccccc3F)nc3[nH]ncc3c2=O)cc1	/	16.4µM*	/	20.6µM*	/
Cc1nnc(SCc2cccc([N+](=O)[O-])c2)o1	-14.1%	-7.1%	-15.1	-4.9%	-1.2%
COc1ccc(OC)c(Nc2c3ccccc3nc3ccccc23)c1	5.8µM*	6.51µM*	-83.8*	5.17µM*	4.61µM*
COC(=O)CCn1nc(-c2ccc(C)cc2)c2ccccc2c1=O	-3.8%	-21.2%	18.9	-21.6%	-2.0%
CC(=O)N1N=C(c2ccc(C)cc2)CC1c1ccco1 (configuration not stated)	-6.9%	?	-19.8	-27.0%	-10.2%
O=[N+]([O-])c1ccc(/C=N/NC(=S)Nc2ccccc2C(F)(F)F)o1	11.9%	13µM*	0.0	8.2µM*	1.2%
COc1ccc(N(Cc2cc3ccc(C)cc3[nH]c2=O)C(=O)C2CCCO2)cc1 (configuration not stated)	16.7%	-2.7%	-8.3	-3.2%	17.6%
CN(C)c1ccc(-n2cccc2)cc1	6.6%	-14.4%	0.5	16.5%	11.9%
COC(=O)C1=C(SC)N(c2ccc(OC)cc2)C(c2ccccc2)CC1=O (configuration not stated)	-10.0%	-27.2%	11.6	-25.7%	3.1%
CC1CN(Cc2nc3c(c(=O)n(C)c(=O)n3C)n2CCc2ccccc2)CC(C)O1 (configuration not stated)	1.1%	-5.8%	-22.0	-18.7%	2.4%
CCOC(=O)C1(CCCc2ccccc2)CCN(C(=O)C2CCCN(C(N)=O)C2)CC1 (configuration not stated)	2.8%	-5.9%	4.9	-2.6%	3.9%
SMILES	HT1080-NT tox	DT40 TDP1 no CPT	IL1B secr inh	TDP1 cell CPT	HT1080 IDH1KD tx
COc1ccc(-c2ccc(N3C(c4cc(OC)cc(OC)c4)=Cc4ccc(OC)cc4C3CC(C)=O)cc2)cc1 (configuration not stated)	?	6.51µM*	14.8	5.17µM*	?
CCOC(=O)c1ccc(N2C(=O)C3C(C2=O)C(C(=O)c2ccc(Cl)cc2)N2CCCC32)cc1 (configuration not stated)	?	20.6µM*	-66.1*	14.6µM*	?
Cc1noc(C(=O)NCc2ccccc2)c1Cl	-6.9%	-2.1%	-4.1	-14.7%	-1.7%
CC(C)(C)c1ccc(S(=O)(=O)NCCN2CCOCC2)cc1	2.8%	-23.7%	-0.3	-21.0%	1.6%
Cc1ccc(NC(=O)CN(C)C(=O)COc2ccc(C(=O)c3ccc(F)cc3)cc2)cc1	-6.3%	20.6µM*	-23.0	-29.2%	-9.1%
CC(=O)Nc1cccc(C(=O)/C=C/c2ccc(Br)cc2)c1	?	4.61µM*	-107.0*	3.26µM*	-1.4%
Cc1nn(-c2ccc(F)cc2)c(C)c1CNC(=O)c1ccc(-n2cc(NC(=O)c3ccoc3)cn2)cc1	/	11.6µM*	/	-15.1%[9.04 µM]	/
O=C(NCc1ccccn1)c1cc(S(=O)(=O)N2CCN(c3ccccc3)CC2)ccc1Cl	3.5%	18.4µM*	18.4	10.3µM*	1.1%
C=COC(=O)c1sc2nc(C)cc(C)c2c1N	-11.8%	-19.6%	0.5	2.3%	-9.5%
CN1C(=O)c2ccccc2Sc2ccc(NC(=O)N3CCN(c4cccc(Cl)c4)CC3)cc21	/	5.17µM*	/	7.31µM*	/
COc1ccc(CNc2nc(Cl)nc3nc[nH]c23)cc1	/	?	/	6.6%	/
Cc1nc(N)c(C#N)c(-c2ccc3c(c2)OCO3)c1C	-1.0%	9.5%	16.8	-22.1%	9.4%
COc1ccc(CNC(=O)CSc2nnc(Cn3nnc4ccccc43)n2C)cc1	-1.8%	3.8%	?	-12.5%	-0.4%
Cc1ccc(C(=O)C2CCN(CC(=O)N3CCN(c4ccc(F)cc4)CC3)CC2)cc1	-18.7%	18.4µM*	-55.5*	?	-22.0%
COc1ccccc1NCc1nnc(-c2ccccc2)o1	2.9%	-14.5%	-1.4	15.9%	-0.6%
N#Cc1c(N)oc(-c2ccc3c(c2)OCO3)c1-c1ccc2c(c1)OCO2	1.7%	-6.7%	-61.0*	0.0%	3.6%
O=C(Nc1cc(Cl)ccc1N1CCOCC1)c1ccc(N2CCCCC2)c([N+](=O)[O-])c1	-15.5%	?	-6.2	?	5.2%
COc1cccc(N=c2oc3ccccc3cc2-c2nc3ccccc3[nH]2)c1	?	23.1µM*	-4.1	23.1µM*	?
COc1ccc(CNCCC(c2ccc(OC(C)C)cc2)c2ccccc2OC)cc1 (configuration not stated)	?	11.6µM*	-97.0*	13µM*	?
